Laboratory results reported in PubChem BioAssay (NCI).
This is part of a sample that, as a whole, favours compounds with a hit. Of some 83,000 tested, about 20% had one in any assay.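 Results are percent growth after 48 hours of single-concentration exposure. 100 means growth as in untreated cells, lower positive values show inhibition; negative values down to -100 show cell death.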 Active and inactive are the calls of the source. The calls were made as follows: active = growth percent below 10; inactive = the rest.

tested on: HL-60(TB) leukemia; assay: NCI-60 one-dose screen, 48 h (100 = growth as untreated, 0 = no growth, -100 = all killed); conditions: 10 µM unless noted

Compound	growth
CCCCCCCCCCCCCCCCCCOP(=O)(O)O	102% (inactive)
CC1CC2Oc3ccc(Cl)cc3C(=O)N2O1 (stereo not given)	110% (inactive)
OCCNc1nc(Nc2ccc(Cl)c(Cl)c2)nc2ccccc12	44.4% (inactive)
COc1ccc(C2[C@@H](c3ccccc3)C(=O)N2c2cc(OC)c(OC)c(OC)c2)cc1F (stereo not given in full)	-50.3% (active)
CCNC(=O)Nc1ncccc1OCc1ccc(F)cc1	95.5% (inactive)
COc1ccc(-c2nc(-c3nc4ccc(OC)cc4[nH]3)cc3c2[nH]c2ccccc23)cc1	34.7% (inactive)
COc1ccc(-c2c(-c3ccc(OC)c(O)c3)cnc3ncnn23)cc1	106% (inactive)
COc1ccccc1Nc1cc(O)c2c(=O)cc(-c3ccccc3)oc2c1	-6.07% (active)
NC(=O)CCC(C(=O)O)N1C(=O)c2ccc(O)cc2C1=O (stereo not given)	134% (inactive)
CCN(CC)CCNc1ccc(C)c2sc3cc(Cl)ccc3c(=O)c12	17% (inactive)
O=C(CC(C(=O)c1ccccc1)N1CCN(Cc2ccccc2)CC1)c1ccccc1 (stereo not given)	28.5% (inactive)
C#CCOc1cccc(Nc2ncnc3c2ncn3C2CCN(C(=O)CCl)C2)c1 (stereo not given)	-56.3% (active)
O=[N+]([O-])c1cccc(-c2ncc(-c3ccc(Cl)cc3Cl)[nH]2)c1	70.1% (inactive)
COc1ccc(/C=C/C(c2cc(OC)c(OC)c(OC)c2)n2cncn2)cc1O (stereo not given)	-36.3% (active)
C[n+]1c(-c2ccccc2)c2cc(N)ccc2c2ccccc21	59.4% (inactive)
CCC(C)(C)c1ccc(Nc2ccc(Nc3ccc(C(C)(C)CC)cc3)cc2)cc1	47.5% (inactive)
Cc1c(O)c(O)cc2c3c(oc12)CC(c1ccc2c(c1)OCO2)CC3=O (stereo not given)	73.7% (inactive)
N#CC1=CC2CN(Cc3ccccc3)C1C1C(=O)N(c3ccccc3)C(=O)C21 (stereo not given)	76% (inactive)
O=C1C(Nc2ccccn2)=C(I)C(=O)c2ncccc21	-55.5% (active)
COc1cc(C2CC(=O)Nc3c2ccc2ccccc32)cc(Br)c1OC (stereo not given)	-15.2% (active)

Compound	growth
O=C1/C(=C/c2ccccc2)CN(C(=O)CCN2CCC(=NO)CC2)C/C1=C\c1ccccc1	5.03% (active)
CC(C)CNCC(=O)Nc1ccc(Cc2ccc(NC(=O)CNCC(C)C)cc2)cc1	38% (inactive)
COc1cccc2nc3n(c12)C(c1c(F)cccc1F)SC3 (stereo not given)	70.3% (inactive)
COC(=O)C(C)NC1=C(Cl)C(=O)C(NC(C)C(=O)OC)=C(Cl)C1=O (stereo not given)	97.8% (inactive)
CC(C)(C)n1cc(-c2ccnc(NCCCNS(=O)(=O)c3cccc(F)c3)c2)c(-c2cccc(O)c2)n1	35.4% (inactive)
C#CC#CC#CC#CC#CC#CC#CC#CC[C@H]1OC[C@H](COC(=O)O[C@@H](C(=O)O[C@H]2C[C@@]3(O)[C@@H](OC(=O)c4ccccc4)[C@@H]4[C@]5(OC(C)=O)CO[C@@H]5C[C@H](O)[C@@]4(C)C(=O)[C@H](OC(C)=O)C(=C2C)C3(C)C)[C@@H](NC(=O)c2ccccc2)c2ccccc2)O1	11.3% (inactive)
O=C(Nc1ncccc1OCc1ccccc1)NC1CCCCCC1	57.7% (inactive)
CCOCCc1c(O)nc(SC)[nH]c1=O	93.3% (inactive)
C/C(=N\NC(=O)C(C)SC(C)C(=O)N/N=C(\C)c1cccnc1)c1cccnc1 (stereo not given)	77.1% (inactive)
COc1cc(-c2nc3nc4sc(C)c(C)c4c(=O)n3[nH]2)cc(OC)c1OC	80.7% (inactive)
O=C(N/N=C/C[C@@H]1[C@@H](/C=C/[C@@H](O)COc2cccc(Cl)c2)[C@H](O)C[C@@H]1O)c1ccncc1	87.5% (inactive)
CC1(C)CC[C@]2(C(=O)N3CCNCC3)CC[C@]3(C)C(=CC[C@@H]4[C@@]5(C)CCC(=O)C(C)(C)[C@@H]5CC[C@]43C)[C@@H]2C1	102% (inactive)
O=S(=O)(Cc1cccc2c(CS(=O)(=O)c3ccc(Cl)cc3)cccc12)c1ccc(Cl)cc1	93.5% (inactive)
COc1cc(-c2cc(C(=O)N3CCN(C(=O)c4ccccc4NCc4cccs4)CC3)nc3cc(-c4ccccc4)nn23)cc(OC)c1OC	82.7% (inactive)
COc1ccc2c(c1OC)C(=O)O[C@H]2[C@H]1c2c(cc3c(c2OC)OCO3)CCN1C	31.9% (inactive)
S=c1[nH]cccc1-c1nnc2n1Nc1nc3ccccc3cc1CS2	105% (inactive)
CC(=O)O[C@H]1CC[C@]2(C)[C@H]3CC=C4[C@@H]5CC(C)(C)CC[C@]5(C(=O)OCC(COC(=O)C(Cl)Cl)(COC(=O)C(Cl)Cl)NC(=O)C(Cl)Cl)CC[C@@]4(C)[C@]3(C)CC[C@H]2C1(C)C	33.1% (inactive)
O=C1Nc2ccccc2/C1=N/N=C/c1ccsc1	99.4% (inactive)
Clc1ccc2c(NCCCCNc3nc(N4CCOCC4)nc4ccccc34)ccnc2c1	-59.8% (active)
COc1ccc(-c2[nH]nc(N)c2-c2cc(OC)c3c(c2)OCO3)cc1	20.5% (inactive)
